The record followed here is the supplement of paper PMC8047044.

Assay [1] has as its system Neuro-2a. Nature of the assay: neurite formation score, plate-normalized to DMSO control mean 5.04 (score (0-8 scale)); higher = more or longer neurites. As to conditions: 1 µM. The method, then:
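Neuro-2a mouse neuroblastoma cells in PLL-coated 96-well plates were pre-treated for 1 h in DMEM(+) with each kinase inhibitor at 1 µM, then switched to serum-free DMEM(-) with inhibitor to induce neurite outgrowth and fixed about 2-3 h later. Three blinded observers scored neurite formation from 0 (no neurites) to 8 (long neurites on almost all cells).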

The subject of assay [2] is Neuro-2a. The description is as above. As to conditions: 0.1 µM. As to the method: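 Neuro-2a mouse neuroblastoma cells in PLL-coated 96-well plates were pre-treated for 1 h in DMEM(+) with each kinase inhibitor at 0.1 µM, then switched to serum-free DMEM(-) with inhibitor to induce neurite outgrowth and fixed about 2-3 h later. Three blinded observers scored neurite formation from 0 (no neurites) to 8 (long neurites on almost all cells).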

With `O=C(NC(NC(=S)Nc1ccc(F)c([N+](=O)[O-])c1)C(Cl)(Cl)Cl)C(c1ccccc1)c1ccccc1` (stereo not drawn), the neurite formation score worked out at 3.96 in the assay with Neuro-2a [1] and 4.25 in the assay on Neuro-2a [2].
`N#CC[C@H](C1CCCC1)n1cc(-c2ncnc3[nH]ccc23)cn1` [Ruxolitinib phosphate]: the neurite formation score with Neuro-2a [1] turned out to be 5.02; in the assay with Neuro-2a [2], 4.92.
Take `CCN(CC)CCCC(C)Nc1nc(C)cc(Nc2ccc3nc(C)cc(N)c3c2)n1` (stereo not drawn): the figures for the neurite formation score with Neuro-2a [1] and in the assay on Neuro-2a [2] were 4.91 and 5.38, respectively.
`CS(=O)(=O)CCNCc1ccc(-c2ccc3ncnc(Nc4ccc(OCc5cccc(F)c5)c(Cl)c4)c3c2)o1` [Lapatinib]: the neurite formation score in the assay with Neuro-2a [1] is 4.24; in the assay with Neuro-2a [2], 4.88.
